Screening data deposited in PubChem by National Center for Advancing Translational Sciences (NCATS).
JMJD2A Tudor = blocks the human JMJD2A Tudor domain; O75164; AlphaScreen JMJD2A-Tudor / H3K4me3 peptide binding; Potency, µM (titrated, usually from 114 µM), without a hit: at the top dose activity change, negative = inhibition, hits mostly inhibitors; actives 4.4% (n = 390,000); further: on the % scale 0 is the no-effect control and ±100 the full control effect; nearly all actives have a fitted effect of over 50% in size
BAZ2B block = BAZ2B (human) inhibition. Q9UIF8. AlphaScreen BAZ2B-H3K14Ac peptide displacement. Potency, µM (titrated, usually from 114 µM), inactives show at the top dose activity change, negative = inhibition, actives largely listed as inhibitors. actives 4.4% (n = 360,000); further: on the % scale 0 is the no-effect control and ±100 the full control effect; nearly all actives have a fitted effect of over 60% in size
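AlphaScreen displacement of biotin-H3(5-23)K14Ac peptide (50 nM final) from BAZ2B (50 nM final) in PBS pH 7.4, 0.01% Tween-20; complex preformed 30 min RT, then compounds (top 110 uM) 30 min RT, beads 20 min dark.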
VDR inhibitor = blocks the human vitamin D receptor; Potency, µM, for the others: max response, negative = inhibition, actives largely listed as inhibitors; VDR-SRC2-3 peptide fluorescence polarization, 2 h; AID 504847; actives 0.93% (n = 400,000); further: on the % scale 0 is the no-effect control and ±100 the full control effect
Target sequence (P11473 whole entry, looked up): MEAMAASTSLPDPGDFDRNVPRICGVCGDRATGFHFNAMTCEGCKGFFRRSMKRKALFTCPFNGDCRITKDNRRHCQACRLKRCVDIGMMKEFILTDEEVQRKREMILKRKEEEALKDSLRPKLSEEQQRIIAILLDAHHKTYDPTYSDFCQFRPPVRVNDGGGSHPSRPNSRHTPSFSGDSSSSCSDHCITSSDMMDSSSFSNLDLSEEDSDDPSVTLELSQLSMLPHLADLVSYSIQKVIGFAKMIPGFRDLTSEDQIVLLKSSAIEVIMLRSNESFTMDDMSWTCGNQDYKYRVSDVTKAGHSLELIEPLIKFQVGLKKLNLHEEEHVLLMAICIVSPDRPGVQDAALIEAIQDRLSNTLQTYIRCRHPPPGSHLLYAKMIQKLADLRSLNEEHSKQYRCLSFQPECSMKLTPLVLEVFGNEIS
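FP read-out; VDR + SRC2-3 coactivator peptide; 23 nl compound by pintool; 2 h RT incubation; reagents held at 4 deg C, protected from light.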
L3MBTL1 block = L3MBTL1 (human) inhibition. Potency, µM (highest dose often 57.1 µM), inactives show at the highest dose activity, negative = inhibition, usual class: inhibitors. actives 0.66% (n = 230,000). AlphaScreen L3MBTL1–H3K9me1 peptide binding; further: on the % scale 0 is the no-effect control and ±100 the full control effect; nearly all actives have a fitted effect of over 60% in size
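AlphaScreen assay: L3MBTL1 (50 nM final) was preincubated 30 min at room temperature with biotinylated H3(1-15)K9me1 peptide (75 nM final), then 30 min with library compounds; streptavidin donor and nickel chelate acceptor beads (10 ug/mL final) added, 30 min dark.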
HP1b binding inh = blocks HP1-beta chromodomain binding to methylated histone tails | Potency, µM (doses to about 114 µM), inactives show at the highest dose activity change, negative = inhibition, usual class: inhibitors | P83916 | actives 0.56% (n = 390,000) | AID 540317 | AlphaScreen HP1-beta / biotin-H3K9me3 peptide binding; further: nearly all actives have a fitted effect of over 70% in size
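Compound inhibition of the preformed complex between 50 nM HP1-beta and 50 nM biotinylated H3K9me3 peptide was read by AlphaScreen. Buffer was PBS pH 7.4 with 0.01% Tween-20. Incubations ran 30 min at room temperature, with 10 ug/mL donor/acceptor beads.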
PLK1 PBD block = PLK1 (human) polo-box domain binding inhibition | P53350 | Plk1 PBD binding of FITC phosphopeptide, fluorescence polarization | Potency, µM, inactives show max response, negative = inhibition, hits mostly inhibitors | actives 2.8% (n = 360,000); further: series mostly up to about 57 µM; on the % scale 0 is the no-effect control and ±100 the full control effect; nearly all actives have a fitted effect of over 65% in size
* hit, by the source's call; ? = inconclusive; · = no result given; [ ] = another dose, or the depositor's remark. An excerpt weighted towards active compounds, which were near 6.9% of everything screened. The call rests on the fitted dose curve; in most records, active means well fitted curve in the direction sought with a large enough effect; inconclusive means small, poorly fitted or top-dose-only effect, or another doubt; inactive means no such curve, though single readings can be large; an effect the other way counts as inactive or inconclusive. Potency means the concentration at half of the fitted maximal effect.

SMILES	JMJD2A Tudor	BAZ2B block	VDR inhibitor	L3MBTL1 block	HP1b binding inh	PLK1 PBD block
Cc1ccc(S(=O)(=O)N2CCC(C(=O)NCCCn3ccnc3)CC2)cc1	-3%	-1%	2%	·	25%	2%
CC(C)COc1ccc(CNC(=S)Nc2ccccc2)cc1Cl	-11%	-14%	-7%	·	88%	-6%
CCOC(=O)c1cnc2c(C)c(Cl)ccc2c1Nc1ccc(N2CCOCC2)cc1	?	10µM*	-2%	·	-27%	·
CC(C)c1ccccc1NC(=O)COC(=O)Cc1cccc(C(F)(F)F)c1	?	8%	?	11%	2%	27µM*
COc1cc(C)c(CNc2cc(C)cc(C)c2)cc1C	89µM*	?	11%	·	-16%	-1%
S=c1[nH]c2cc(Cl)ccc2s1	?	-1%[57.1 µM]	-4%	-2%	-9%	1.9µM*
COc1ccc(OC)c(Nc2nc(NCc3ccco3)c3ccccc3n2)c1	50µM*	40µM*	15%	-10%	?	1%
CN1CCN(/N=C/c2ccc(N(c3ccccc3)c3ccccc3)cc2)CC1	18µM*	35µM*	?	23%	-38%	-8%
Cc1cc(C)c2c(=O)n(CC(=O)NC3CCCC3)sc2n1	2.2µM*	79µM*	10µM*	-1%	8.9µM*	1.9µM*
Cc1ccc(NC(=O)C2CCN(c3nc4ccccc4nc3C(F)(F)F)CC2)cc1F	5%	4%	12%	·	24%	·
CCc1ccc(NC(=O)Cn2nc(C(F)(F)F)c3c2CCCC3)cc1	-5%	1%	-14%	·	45%	·
CCC(C)NCCOCCOc1ccc(Cl)c(C)c1C (stereo not drawn)	3.5µM*	-25%	3%	13%	?	-1%
CCCCC(=O)NC(=S)NNS(=O)(=O)c1ccccc1	?	-1%	?	18%	-19%	12µM*
COc1ccc(Cn2cc(CN3CC(N4CCN(Cc5ccccc5F)CC4)CS3(=O)=O)nn2)cc1 (stereo not drawn)	·	·	·	·	·	-1%
Cc1ccc(NC(=O)CN2C(=O)c3ccccc3Sc3ccc(C(=O)N4CCCC4)cc32)cc1	-9%	9%	4%	·	7%	·
S=c1[nH]nc(-c2cc(-c3ccccc3)n[nH]2)n1/N=C/c1ccccc1	56µM*	-14%	-16%	·	32%	-21%
O=C1Nc2ccccc2C1Cc1ccccn1 (stereo not drawn)	89µM*	?	1%	0%	1%	-5%
CC(=O)c1cccc(NC(=O)Cc2ccc3c(c2)CCCC3)c1	-10%	10%	-4%	-6%	-15%	?
CCCn1cnc2cc(NCc3cccc(OC)c3O)ccc21	?	?	3%	-7%	9%	0%
COc1ccc2c(c1)nc(SCC(O)c1ccccc1)n2C (stereo not drawn)	-9%	-3%	-8%	8%	14%	-17%
O=C(Nc1ccc(NC(=O)c2ccccc2)nc1)c1ccncc1	?	-13%	?	2%	9%	17µM*
C=CCN(C(C(=O)OC)C(C)C)S(=O)(=O)C=C (stereo not drawn)	4%	·	-3%	·	30%	·
Cc1nc(NC(=O)CN2CCCCC2)sc1C(=O)N(C)C	-32%	-27%	8%	-1%	8%	-1%
COc1cccc(CN2CCN(Cc3ccco3)CC2)c1	7.9µM*	50µM*	23%	·	?	2%
COc1cc(-c2ccccc2)[nH]c(=S)n1	-12%	?	?	9%	58%	?
